Assay outcomes (PubChem)
ELG1 DNA repair: ELG1-dependent DNA repair inhibition; HEK293T ELG1-luciferase reporter, luminescence, 16 h; DNA damage induced by 5-fluorouridine; Potency, µM (doses to about 46.1 µM), without a hit: top-dose activity change, negative = inhibition, actives largely listed as inhibitors; 330,000 tested, 2.3% active; AID 504467; also: potency is read from the fitted curve at half-maximal effect; nearly all actives have a fitted effect of over 55% in size
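Cells (2,000 per well) received 5-fluorouridine plus test compound or DMSO and were incubated 16 hr at 37 °C, 5% CO2. Luciferase activity was read by luminescence 30 min after ONE-Glo addition; signal suppression marked inhibition of damage-induced ELG1 function.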
DT40 TDP1 no CPT: qHTS for Inhibitors of human tyrosyl-DNA phosphodiesterase 1 (TDP1): qHTS in cells in absence of CPT; 420,000 tested, 15% active; AID 686978, 2013; Potency, µM (series often up to 46.2 µM), for inactives: top-dose activity change, negative = growth inhibition, usual class: inhibitors; DT40 Tdp1-/- hTDP1 cells, no CPT, ATP luminescence, 48 h; also: potency is read from the fitted curve at half-maximal effect; nearly all actives have a fitted effect of over 55% in size
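Seeded 400 DT40-hTDP1 cells/well (vehicle DMSO, no 20 nM CPT); pinned compounds; ≥48 hr at 37 °C; CellTiter-Glo luminescence as viability measure.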
RORgamma inh: ROR gamma (mouse) transcription inhibition; P51450; Drosophila S2 Gal4-RORgamma UAS-luciferase reporter, 20 h; Potency, µM (titrated, usually from 53.6 µM), for the others: at the highest dose activity change, negative = inhibition, usual class: inhibitors; 310,000 tested, 5.4% active; also: potency is read from the fitted curve at half-maximal effect; nearly all actives have a fitted effect of over 60% in size
Target sequence (P51450 whole entry, looked up, the tested form may be a part): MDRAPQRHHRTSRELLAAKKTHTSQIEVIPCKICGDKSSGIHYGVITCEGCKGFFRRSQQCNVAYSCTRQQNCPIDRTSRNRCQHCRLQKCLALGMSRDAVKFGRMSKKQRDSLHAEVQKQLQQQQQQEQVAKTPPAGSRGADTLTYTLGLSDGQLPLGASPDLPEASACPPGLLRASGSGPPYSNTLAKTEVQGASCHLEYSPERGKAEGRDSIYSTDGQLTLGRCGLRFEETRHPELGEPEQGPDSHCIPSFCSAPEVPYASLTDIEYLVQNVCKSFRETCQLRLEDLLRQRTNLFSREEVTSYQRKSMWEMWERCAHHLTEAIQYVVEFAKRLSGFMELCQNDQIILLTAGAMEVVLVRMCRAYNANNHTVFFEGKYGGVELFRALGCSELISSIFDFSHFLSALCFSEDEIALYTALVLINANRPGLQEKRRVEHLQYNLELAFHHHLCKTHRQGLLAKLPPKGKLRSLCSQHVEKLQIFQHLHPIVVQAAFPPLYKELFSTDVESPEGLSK
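Stably transfected Drosophila Schneider cells are the test system, with ROR gamma fused to Gal4 and luciferase under UAS control; luminescence is read after 20 hr of 700 uM copper sulfate induction at ambient temperature.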
TDP1 cell CPT: growth inhibition of DT40 Tdp1-/-;hTDP1 cells with camptothecin (screen for TDP1 inhibitors). chicken DT40 Tdp1-/-;hTDP1 cells + 20 nM CPT, ATP luminescence, 48 h. Potency, µM (highest dose often 46.2 µM), for inactives: at the highest dose activity change, negative = growth inhibition, usual class: inhibitors. 420,000 tested, 12% active. AID 686979; also: potency is read from the fitted curve at half-maximal effect; nearly all actives have a fitted effect of over 55% in size
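Chicken DT40 Tdp1-/- cells complemented with human TDP1, 400 cells/well, exposed to compounds plus 20 nM camptothecin for at least 48 h at 37 C; viability read as ATP content by CellTiter-Glo luminescence.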
Gal4-VP16 FLuc: counter-screen for ROR gamma inhibitors: Gal4-VP16 reporter. Drosophila S2 Gal4-VP16 UAS-luciferase, luminescence, 20 h. Potency, µM (titrated, usually from 53.6 µM), without a hit: at the top dose activity, negative = inhibition, actives largely listed as inhibitors. 310,000 tested, 3.5% active;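 also: Gal4-VP16 expression switched on by copper sulfate through the metallothionein promoter; potency is read from the fitted curve at half-maximal effect; nearly all actives have a fitted effect of over 50% in size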
IL-1B inflam inh: inhibitors of inflammasome signaling (IL-1 beta secretion) | THP-1 LPS/ATP IL-1B secretion, AlphaLISA, 16 h; active compounds read low | activity change, % at 57.5 µM | 360,000 tested, 4.7% active; in the data active = activity change below about -50%; inconclusive = mostly about -30% to -49%
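Secreted IL-1B measured by AlphaLISA bead assay after 16 h compound exposure of THP-1 cells; compounds (final up to 57.5 uM) added 1 h before LPS (250 ng/mL) and ATP (1.25 mM) stimulation; lower signal means less secretion.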
Starred values were filed as active, the others as inactive; ? = inconclusive; nt = not tested or not shown; [ ] = remark or other dose. The list is not random: actives were taken first. Their share in the collection is about 21%. Unless noted, calls follow the shape of the dose curve; as a rule, active = well fitted curve in the direction sought with a large enough effect; inconclusive = small, poorly fitted or top-dose-only effect, or another doubt; inactive = no such curve, though single readings can be large; an effect the other way counts as inactive or inconclusive. % is scaled to controls: 0 for no effect and ±100 for the full control effect.

SMILES | ELG1 DNA repair | DT40 TDP1 no CPT | RORgamma inh | TDP1 cell CPT | Gal4-VP16 FLuc | IL-1B inflam inh
CN(CC(=O)Nc1ccc(N2CCOCC2)cc1)C(=O)CCCOc1ccc(Cl)cc1Cl | ? | ? | nt | 9.2µM* | nt | -16.7
C#Cc1ccc([C@H]2C=C(C(=O)NC3CC3)O[C@@H](OCC)[C@@H]2CCCO)cc1 | 25.0% | 23.1µM* | -3.4% | ? | -5.3% | -4.4
COCCN(C(=O)C(F)(F)F)C(C(=O)NC1CCCCC1)c1ccco1 (configuration not stated) | ? | ? | 0.0% | -24.9% | ? | 13.6
COc1cc([N+](=O)[O-])ccc1NC(=O)Cc1ccccc1 | -2.9% | -0.7% | 14.7% | -4.9% | -1.7% | -19.9
O=P(O)(O)O | nt | -4.4% | -14.8% | -19.8% | -2.6% | nt
CC(C)n1ncc2c(C(=O)Nc3ccc(S(C)(=O)=O)cc3)cc(C3CC3)nc21 | ? | ? | nt | ? | nt | -26.3
COc1ccc(N(C)C(=O)c2oc(=O)c3ccccc3c2-c2ccc(C)cc2)c(OC)c1 | -5.0% | 16.4µM* | 38.7% | 20.6µM* | -5.7% | 0.3
CCOC(=O)c1ccccc1NC(=O)N1CCC(CN2CCOCC2)CC1 | nt | -25.6% | nt | -8.7% | nt | nt
C=CCNC(=S)NNC(=O)c1ccco1 | 0.2% | 0.7% | ? | -26.0% | -11.5% | -1.6
COc1ccc(/C=N/Nc2cc(C)nc(-n3nc(C)cc3C)n2)cc1 | 8.2µM* | 4.61µM* | 0.316µM* | 4.61µM* | 0.355µM* | -99.4*
COC(=O)c1cn([C@H]2C[C@@H](C(=O)N3CCCCCC3)N(Cc3ccsc3)C2)nn1 | nt | -14.6% | nt | 0.3%[9.04 µM] | nt | nt
Cc1ccc(NC(=O)CSc2nncc3ccccc23)cc1 | 0.0% | -12.1% | 2.8% | 5.5% | -4.2% | -19.8
Cc1cc(C)c(OCC(=O)Nc2nnc(C3CC3)s2)c(C)c1 | -2.0% | -17.8% | nt | -26.2% | nt | 0.9
COc1cc(OC)c(NC(=S)Nc2cc(Cl)cc(Cl)c2)cc1Cl | -12.7% | ? | 12.6µM* | ? | ? | -91.5*
CC(=O)N(C)c1ccc(OCC(O)Cn2c(C)nc3ccccc32)cc1 (configuration not stated) | 9.2µM* | 6.51µM* | -34.3% | 5.8µM* | 15.8µM* | 0.0
COC(=O)c1cc(S(=O)(=O)Nc2cccc(C)c2C)cn1C | -7.1% | -16.6% | 42.2% | -29.6% | 0.6% | 13.5
CCOC(=O)C1(CCOC)CCN(Cc2cccc(OCc3ccccc3)c2)CC1 | -3.9% | 16.4µM* | 43.2% | 14.6µM* | 13.3% | -0.3
CCCCCCNC(=O)c1c(O)c2ccccc2[nH]c1=O | ? | 13µM* | 3.5% | ? | 14.3% | -26.1
O=C1c2ccccc2C(Nc2ccc3c(c2)OCCO3)N1Cc1ccccc1 (configuration not stated) | -17.1% | 16.4µM* | 49.9% | 29.1µM* | ? | -2.7
COc1ccc(NC(=O)C2=C(C)C(=O)OC23CCC(C)CC3)c(OC)c1 (configuration not stated) | -2.8% | ? | 4.8% | ? | 3.2% | 13.9
COC(C)(C)[C@@H](O)COc1c2ccoc2cc2oc(=O)ccc12 | 2.7% | 4.3% | nt | 5.0% | nt | -1.8
COc1ccc(NC(=O)CN(C)C(=O)c2ccc(S(=O)(=O)N3CCOCC3)cc2)cc1 | nt | -23.6% | nt | -15.1% | nt | -1.3
CC(=O)c1cccc(NC(=O)Nc2ccc3c(c2)OCO3)c1 | ? | 0.3% | -41.4% | -9.9% | ? | ?
